Experimental data from PubChem BioAssay (Tox21).
Inconclusive results are not listed. Active and inactive are the calls of the source. The call rests on the fitted dose curve.

Experiment: p53 small molecule agonists, cell-based qHTS assay with human liver microsomes (AID 1963577);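 further: p53 response element beta-lactamase reporter cells with liver microsomes plus NADPH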
Conditions: HCT-116 p53RE-bla with human liver microsomes, ratio, 16 h; series mostly up to 66 µM; activation: at the top concentration
Description: National Center for Advancing Translational Sciences [NCATS]
Division of Preclinical Innovation [DPI]
U.S. Environmental Protection Agency [EPA]
National Institutes of Environmental Health Sciences [NIEHS]
National Toxicology Program [NTP]
U.S. Food and Drug Administration [FDA]
p53, a tumor suppressor protein, is activated following cellular insult, including DNA damage and other cellular stresses. The activation of p53 regulates cell fate by inducing DNA repair, cell cycle arrest, apoptosis, or cellular senescence. The activation of p53, therefore, is a good indicator of DNA damage and other cellular stresses. […] The activation of the reporter gene under culture conditions can be detected by fluorescence intensity.
Tox21 Assay Protocol Summary:
The p53RE-bla cells were dispensed at 4,000cells/3ul/well in 1536-well black-clear bottom plates. After the assay plates were incubated at 37 C, 5% CO2 incubator for 5 hours, 23 nL of compounds dissolved in DMSO, positive controls or DMSO only was transferred to the assay plate. Following compound addition, 3 uL of human liver microsomes (XenoTech, Kansas City, KS) at final concentration of 0.5 mg/mL and 1uL of Beta-Nicotinamide adenine dinucleotide 2-phosphate (NADPH) at final concentration of 0.5 mg/mL were transferred to the assay plate. The plates were incubated at 37 C for 16 hours. 1 uL of LiveBLAzer detection mixture was added to each well and the plates were incubated at room temperature in the dark for 2 h.
On the % scale 0 is the no-effect control and ±100 the full control effect.

Row | Compound | activation | Potency
1 | CC1=CC(=O)[C@H]2C[C@@H]1C2(C)C | -7.11% (inactive) | 
2 | C=CC(=O)O[C@H]1C[C@@H]2CC[C@@]1(C)C2(C)C | 0.907% (inactive) | 
3 | CN(C)C(=S)SC(=S)N(C)C |  | inactive
4 | CC(C)c1ccccc1O | 1.01% (inactive) | 
5 | CCCCC(CC)C(=O)OCCOCCOCCOC(=O)C(CC)CCCC (stereo not given) | 0.184% (inactive) | 
6 | O=C(C(=O)c1ccco1)c1ccco1 | -2.45% (inactive) | 
7 | O=C(O)C(S)C(S)C(=O)O (stereo not given) | 3.03% [at 30.3 µM] (inactive) | 
8 | O=C(O)c1ccc([N+](=O)[O-])cc1 |  | inactive
9 | C=CCc1cc(OC)c(O)c(C(=O)NCCO)c1 | -13.5% [at 30.3 µM] (inactive) | 
10 | C/C=C/CO | 1.51% (inactive) | 
11 | O=C(O)c1cc(=O)c2c(OCC(O)COc3cccc4oc(C(=O)O)cc(=O)c34)cccc2o1 |  | inactive
12 | CCCCOCCOCCOCCCC | 0.434% (inactive) | 
13 | CCCCCCCCCCCCC(=O)O | -1.49% (inactive) | 
14 | CSc1cnccn1 | 3.15% (inactive) | 
15 | CCC(CO)(CO)CO | -1.14% (inactive) | 
16 | CC(=O)C1(C)CC2=C(CCCC2(C)C)CC1C (stereo not given) |  | inactive
17 | COc1cc(C(=O)NCc2ccc(OCCN(C)C)cc2)cc(OC)c1OC | -6.03% [at 30.3 µM] (inactive) | 
18 | CCCCCCCCSCCO | 1.87% (inactive) | 
19 | CC(C)CNCC(C)C | -4.17% (inactive) | 
20 | OCCC(F)(F)C(F)(F)C(F)(F)C(F)(F)C(F)(F)C(F)(F)F | 3.62% (inactive) | 

Row | Compound | activation | Potency
21 | CNC(=O)c1c(I)c(NC(C)=O)c(I)c(C(=O)O)c1I | -6.82% [at 30.3 µM] (inactive) | 
22 | OCCCCl | 0.971% (inactive) | 
23 | Cc1ccc(C)cc1 | 1.13% (inactive) | 
24 | COC(OC)OC | -0.212% (inactive) | 
25 | O=c1[nH]c(=O)c2cn[nH]c2[nH]1 | -2.62% (inactive) | 
26 | CN1CCOCC1 |  | inactive
27 | CC[C@H](c1ccc(O)cc1)[C@@H](CC)c1ccc(O)cc1 | 4.8% [at 30.3 µM] (inactive) | 
28 | O=c1n(CCCN2CCN(c3cccc(Cl)c3)CC2)nc2ccccn12 |  | inactive
29 | CC(C)(C)S | 1.25% (inactive) | 
30 | CCOC(=O)CN1CCCC1=O | 11% [at 30.3 µM] (inactive) | 
31 | CO[Si](CCCCl)(OC)OC | -4.85% (inactive) | 
32 | O=C(O)c1ccccc1-n1cc(C(=O)O)c(=O)c2cc(Nc3c(F)cc(F)cc3Cl)c(Cl)cc21 | -5.41% (inactive) | 
33 | C(=C\c1ccccc1)/c1ccccc1 | -4.66% (inactive) | 
34 | CC(CCO)CCc1ccccc1 (stereo not given) | -2.27% (inactive) | 
35 | CO/N=C(/C(=O)N[C@@H]1C(=O)N2C(C(=O)O)=C(COC(N)=O)CS[C@H]12)c1ccco1 | -2.46% (inactive) | 
36 | CCCCCCOC(=O)C(C)CC (stereo not given) | 0.151% (inactive) | 
37 | COc1cccc(OC)c1 | 0.326% (inactive) | 
38 | CC(C)=CCC/C(C)=C/C#N | -10.3% (inactive) | 
39 | O=c1cccc[nH]1 | 2.8% (inactive) | 
40 | COC(OC)C(C)c1ccccc1 (stereo not given) | 7.31% (inactive) | 
